The text below walks through data of PubChem BioAssay AID434927 (Sanford-Burnham Center for Chemical Genomics, 2010).

Calls of active or inactive are those of the source.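 How the source made its calls: active means inhibition above about 23% in any of six single-dose repeats (limit read from the data); inactive means the rest.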

For the assay, the target named is Intestinal-type alkaline phosphatase (Homo sapiens) (UniProt P09923). The assay can be described thus: suppression of intestinal alkaline phosphatase activity – biochemical, luminescence, single concentration, uHTS hits, confirmation (AID 434927).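 Further: plate controls were DMSO wells with enzyme for no effect and wells lacking enzyme for full effect.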 Conditions: purified human IAP, CDP-Star luminescence, 30 min; at 8.3 µM; stronger effect = higher value.
Chain of Intestinal-type alkaline phosphatase (Homo sapiens) (P09923 whole entry, looked up): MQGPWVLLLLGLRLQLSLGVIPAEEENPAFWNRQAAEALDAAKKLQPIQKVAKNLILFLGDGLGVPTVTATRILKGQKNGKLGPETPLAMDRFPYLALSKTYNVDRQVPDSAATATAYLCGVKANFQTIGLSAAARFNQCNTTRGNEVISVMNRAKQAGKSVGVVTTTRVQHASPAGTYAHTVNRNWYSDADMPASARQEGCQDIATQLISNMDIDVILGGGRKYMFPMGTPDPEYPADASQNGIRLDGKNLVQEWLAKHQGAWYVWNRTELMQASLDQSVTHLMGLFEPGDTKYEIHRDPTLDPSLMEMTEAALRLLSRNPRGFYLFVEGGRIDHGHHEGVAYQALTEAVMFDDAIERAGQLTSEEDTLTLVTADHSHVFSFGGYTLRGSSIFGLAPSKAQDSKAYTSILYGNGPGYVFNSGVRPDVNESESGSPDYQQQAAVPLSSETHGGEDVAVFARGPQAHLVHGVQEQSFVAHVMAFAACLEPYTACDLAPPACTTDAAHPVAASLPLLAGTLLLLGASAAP
As a reminder, the inhibition is the change of the read-out against control, counted positive when it falls. As for `O=C(CSc1ncn[nH]1)NCCc1ccccc1`, the inhibition was -113% (inactive).
Take `CCOc1cc(/C=N/NC(=O)C(=O)N/N=C/c2ccc(O)c(OCC)c2)ccc1O`: the inhibition is -47.6% (inactive).
To `CCCCCCCn1c(=N)n(CC(=O)c2ccco2)c2ccccc21` belongs -49.6% (inactive); to `CN(Cc1ccccc1)C(=O)Nc1ccc(Cl)cc1`, -58.7% (inactive).
To `CCOC(=O)c1cnc(-n2nc(C)cc2C)nc1NNc1nc(C)cc(C)n1` belongs 71.7% (active); to `Cc1nc2c3ccccc3nc(NNC(=O)CCC(=O)NCCC(C)C)n2n1`, -64.4% (inactive); to `CC(=O)c1ccc(NC(=O)C2CCCN2S(=O)(=O)c2cccs2)cc1` (centres undefined), -85.1% (inactive).
To `CC(=O)Nc1cccc(C(=O)NNC(=O)c2n[nH]c(=O)c3ccccc23)c1` belongs -125% (inactive); to `O=C1Nc2ccc(Br)cc2C12NNc1ccccc1O2` (centres undefined), 35% (active); to `CCn1cnc2sc(C(=O)O)c(C)c2c1=O`, 64% (active).
Turning to `O=C(O)COn1c(-c2ccc(Cl)cc2)nc2ccc(Cl)cc21`, the inhibition was 26.6% (active).
To `CN(Cc1ccccc1)C(=O)c1[nH]cnc1C(=O)Nc1nccs1` belongs -141% (inactive).
For `CCC(OC(=O)C1=Cc2ccccc2OC1)C(=O)NC1CCCC1` (centres undefined), the inhibition was -52.5% (inactive).
On to `O=C(CCN1CCN(Cc2ccccc2)CC1)NNC(=O)Nc1cccc(C(F)(F)F)c1`, for which the inhibition was -0.057% (inactive).
To `CCOC(=O)c1c(C)[nH]c(C(=O)N/N=C/c2cc([N+](=O)[O-])ccc2O)c1C` belongs 29.6% (active); to `N#C/C(=C(\O)c1ccco1)c1ccccn1`, 55.3% (active); to `Cc1[nH]n(-c2nc(-c3ccccc3)cc(=O)[nH]2)c(=O)c1CCO`, 47.5% (active).
To `OC1CN=C2Sc3ccccc3N2C1` (centres undefined) belongs -100% (inactive); to `CCOc1ccc(CC(=O)NNC(=S)NC2CCCCC2)cc1OCC`, -79.5% (inactive).
The value for `Cc1cccc(-n2ncc3c(NNC(=O)c4ccco4)ncnc32)c1` was -74.5% (inactive); that for `O=S(=O)(c1ccccc1)N1CCCC1c1cccs1` (centres undefined) was -172% (inactive); that for `O=c1c2c(-c3cccs3)csc2ncn1-c1ccc(Br)cc1` was -112% (inactive).
Turning to `COc1ccccc1CCNC(=O)C1CCN(c2nnc(C)c3c(C)n(-c4ccc(C)cc4)nc23)CC1`, the inhibition was 30.8% (active).
The value for `COc1cc(Cl)ccc1OCc1cc(C(=O)N2CCCCCCC2)no1` was 34.5% (active); that for `O=C(COc1ccccc1Cl)N1CCN(c2ccc([N+](=O)[O-])c(N3CCCCC3)c2)CC1` was -60.9% (inactive).
Regarding `Cc1cc(=O)[nH]c(-n2[nH]c3c(c2=O)CCCC3)n1`, the inhibition was 55.9% (active).
The value for `Cc1ccc(S(=O)(=O)N(CC(=O)Nc2ccc(C)cc2C)C(=O)N2CCN(C)CC2)cc1` was -55.4% (inactive); that for `O=c1c2ccccc2nc(N/N=C/c2c(O)ccc3ccccc23)n1O` was -53.7% (inactive).
With `CCn1c(C)nc2cc(C(=O)N/N=C/c3cccc(O)c3O)ccc21`, the inhibition is -42.9% (inactive).
The value for `CC(C)(C)N/N=C/c1c(O)n(-c2ccc(Cl)cn2)c(=O)c2ccccc12` was -93.3% (inactive); that for `CC(=O)CCc1ccc(Oc2nc(-c3cccnc3)nc3ccccc23)cc1` was 42% (active).
The value for `Cc1ccc(O)c(N/C=C/C(=O)c2ccc(F)cc2)c1` was -120% (inactive).
The value for `Cc1ccc(NC(=O)C2CC(=O)Nc3nc4ccccc4n32)c(C)c1` (centres undefined) was 38.4% (active).
In the case of `CN(C)S(=O)(=O)c1cccc(NC(=S)NNC(=O)c2cc3ccccc3cc2O)c1`, the inhibition was 72.3% (active).
